The values below come from PubChem BioAssay AID652154 (Broad Institute, 2013).

The whole screen tested about 360,000 compounds, of which about 4,200 (1.2%) were called active. Only a selection was taken, and actives are over-represented in it overall. A number with no mark means an inactive call.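 How the source made its calls: active means mean replicate inhibition at least 60% with every replicate also reaching 60%; inconclusive means only one of the two criteria is met; inactive means mean below 60% and not all replicates reaching 60%.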

A short description of the assay: inhibitors of PAX8-driven TPO luciferase reporter, primary screen, RMG-I cells, single concentration (AID 652154).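 Further: luciferase light reporting Pax8 driven TPO promoter activity; plate controls were median of neutral control wells for no effect and mitoxantrone controls for full effect.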 To be noted: SteadyGlo, 24 h, at 12.6 µM, stronger effect = higher value.
Turning to `C[C@@H]1CN([C@H](C)CO)C(=O)c2cc(NS(=O)(=O)c3ccccc3)ccc2O[C@H]1CN(C)S(=O)(=O)c1ccc(Cl)cc1`, the inhibition is 3.11%.
For the molecule `O=C(C(=O)N1CCC(CNS(=O)(=O)Cc2ccccc2)CC1)c1cc2ccccc2o1`, the inhibition is 10%.
Turning to `CCCNC(=O)Nc1ccc2c(c1)C(=O)N(C)C[C@@H](OC)[C@H](C)CN(CCC)[C@@H](C)CO2`, the inhibition was -1.74%.
The result for `Cc1onc(-c2ccccc2)c1C(=O)NNC(=S)NC(=O)c1ccc(F)cc1` reads 69.8% (active); that for `C[C@H]1CN([C@@H](C)CO)S(=O)(=O)c2ccc(C#CCN(C)C)cc2O[C@H]1CN(C)C(=O)c1ccccc1F`, -3.76%; that for `C[C@@H]1CN([C@H](C)CO)C(=O)c2cccc(NC(=O)CCCCCC(=O)Nc3ccccc3N)c2O[C@H]1CN(C)Cc1ccc(Oc2ccccc2)cc1`, 71.9% (active).
The result for `Cc1cc(C(=O)NCCc2ccc(Cl)cc2)c(C)o1` reads -114%.
With `C[C@@H]1CN([C@@H](C)CO)C(=O)c2cc(NC(=O)CCN3CCOCC3)ccc2O[C@H]1CN(C)C(=O)NC1CCCCC1`, the inhibition was -13.4%.
For `C[C@H](CO)N1C[C@H](C)[C@@H](CN(C)S(=O)(=O)c2ccc(F)cc2)Oc2ccc(NC(=O)CCCCCC(=O)Nc3ccccc3N)cc2CC1=O`, the inhibition is 26.9%.
On to `C[C@@H]1CCCCO[C@H](CN(C)S(=O)(=O)c2ccc(Cl)cc2)[C@H](C)CN([C@@H](C)CO)C(=O)c2cc(NS(=O)(=O)c3cccs3)ccc2O1`, for which the inhibition was 35.2%.
Take `O=c1[nH]c2cccnc2n(CCNc2ncc(C(F)(F)F)cc2Cl)c1=O`: the inhibition was -4.25%.
The result for `Cc1cc(C)cc(N(CC(=O)NCCSCc2ccco2)S(C)(=O)=O)c1` reads 3.24%; that for `Cc1csc(NC(=O)CSc2nc(=O)cc(N)n2-c2ccc(F)cc2)n1`, -0.606%; that for `COc1ccc(C(=O)NNC(=O)c2cc(C)[nH]n2)cc1`, -12.8%.
`O=C(Nc1ccccc1F)N1[C@H](CO)[C@H]2c3ccccc3NC[C@H]21`: the inhibition is -4.34%.
The result for `C[C@@H]1CN([C@H](C)CO)C(=O)c2cc(C#Cc3cccnc3)cnc2O[C@@H]1CN(C)Cc1ccc(F)cc1` reads -16.3%; that for `O=C(CC1CC1)N1CC(=O)N2[C@H](CO)[C@H](c3ccc(C#Cc4ccc(F)cc4)cc3)[C@@H]2C1`, 2.13%.
Regarding `O=C(CC1CC1)N1CC[C@@H]2[C@H](CO)Nc3ccc(-c4ccc(F)cc4)cc3[C@@H]21`, the inhibition is 14%.
The result for `C[C@@H](O)C#Cc1ccc2c(c1)O[C@@H](CN(C)C)[C@@H](C)CN([C@@H](C)CO)S2(=O)=O` reads -0.827%.
To `O=S(=O)(NC1CCCCC1N1CCCCC1)c1ccc(Cl)cc1` (stereo not drawn) belongs 7.52%; to `Cc1c(C)n(Cc2ccc(Cl)cc2)c2ccc(C(=O)NCCCN3CCOCC3)cc12`, 15.4%.
The result for `Cc1ccc(C)c(N2CCN(C(=O)CCCn3c(=O)c4cccn4c4cccnc43)CC2)c1` reads 13.6%; that for `CCCNC(=O)N[C@@H]1CC[C@@H](CCn2cc(C3CC3)nn2)O[C@@H]1CO`, 3.4%; that for `C=CCC[C@H](Cc1ccc(F)cc1)C(=O)OC[C@@H](Cc1c[nH]c2ccccc12)NC(=O)[C@H](CC=C)CC(=O)N[C@H](CO)Cc1ccccc1`, 75.3% (active).
With `C[C@@H]1CN([C@H](C)CO)S(=O)(=O)c2ccc(C#Cc3ccccc3F)cc2O[C@@H]1CN(C)C(=O)c1ccc2c(c1)OCO2`, the inhibition is 73.7% (active).
`O=C(c1ccccc1)N1CCN(c2cc(-c3ccccc3)nc3cc(-c4cccc(Cl)c4)nn23)CC1`: the inhibition is 40.2%.
The result for `C[C@@H]1CCCCO[C@@H](CN(C)C(=O)Nc2cccc3ccccc23)[C@H](C)CN([C@H](C)CO)C(=O)c2cc(NC(=O)NC3CCCCC3)ccc2O1` reads 34.7%; that for `C[C@@H]1CCCCO[C@H](CN(C)Cc2ccncc2)[C@@H](C)CN([C@H](C)CO)C(=O)c2cc(NC(=O)CCCN(C)C)ccc2O1`, -4.23%.
Regarding `C/C(CC1CC(C)(C)OC1=O)=N/Nc1nc(-c2ccccc2)cs1` (stereo not drawn), the inhibition was 19.2%.
The result for `COc1cccc(-c2ccc([C@@H]3[C@@H](C#N)N(C(=O)c4ccccn4)[C@H]3CO)cc2)c1` reads -20.8%; that for `O=c1ccn([C@@H]2O[C@H](CNS(=O)(=O)c3cc4ccccc4s3)[C@@H](O)[C@H]2O)c(=O)[nH]1`, 78.9% (active); that for `O=C(C[C@@H]1CC[C@@H]2[C@H](COC[C@H](O)CN2Cc2cccc(C(F)(F)F)c2)O1)NCc1ccc(F)cc1`, 19.6%.
`Cc1noc(C)c1NC(=O)N(C)C[C@H]1OCCCC[C@H](C)Oc2ccc(NC(=O)Nc3ccccc3)cc2C(=O)N([C@H](C)CO)C[C@@H]1C`: the inhibition was 8.48%.
With `COc1ccccc1C1C2=C(COC2=O)Nc2cc3c(cc21)OCO3` (stereo not drawn), the inhibition was 85.6% (active).
On to `C[C@H](CO)N1C[C@H](C)[C@H](CN(C)C(=O)NC2CCCCC2)OCCCC[C@H](C)Oc2ccc(NC(=O)Nc3ccc4c(c3)OCO4)cc2C1=O`, for which the inhibition is 29.3%.
The result for `COc1ccccc1C#Cc1ccc([C@@H]2[C@H](CO)N3CCCCN(C(=O)C4CCCC4)C[C@@H]23)cc1` reads -8.82%.
For `CC=Cc1ccc2n(c1=O)C[C@H]1[C@H](CO)[C@@H](C(=O)N3CCCCC3)N(Cc3ccccn3)[C@@H]21` (mixture of isomers), the inhibition is 0.555%.
The result for `COc1cc(OC)cc(C(=O)NCCSCc2ccco2)c1` reads 3.2%; that for `C[C@@H]1CN([C@H](C)CO)C(=O)Cc2cc(NC(=O)C3CC3)ccc2O[C@H]1CN(C)Cc1ccc(Cl)c(Cl)c1`, 11.3%.
The result for `COc1cc(SC)ccc1C(=O)Nc1nc(C)cs1` reads 72.7% (active).
To `Cc1ccc(S(=O)(=O)N(C)C[C@@H]2OCCCC[C@@H](C)Oc3ccc(NS(=O)(=O)c4ccc(F)cc4)cc3C(=O)N([C@H](C)CO)C[C@H]2C)cc1` belongs 65.5% (active); to `O=C(C[C@@H]1C=C[C@@H](NC(=O)c2cccnc2)[C@H](CO)O1)NCc1ccncn1`, 2.15%; to `CCCCCCCCC(=O)NCCOc1ccccc1`, 111% (active).
In the case of `CCCNC(=O)c1c(Cl)cnn1-c1ccc(C)cc1`, the inhibition is -169%.
With `CCOc1cc(/C=N/NC(=O)CN2CCCCC2)ccc1O`, the inhibition was 3.31%.
The result for `O=C1NC(Cc2ccccc2)c2nc3ccc(Br)cc3c(=O)n2-c2cc3ccccc3cc21` (stereo not drawn) reads 34.1%; that for `CC(=O)N1CCCCN2[C@H](CO)[C@H](c3ccc(-c4ccccc4)cc3)[C@@H]2C1`, 8.11%; that for `COc1ccc(S(=O)(=O)N(C)C[C@H]2OCCCC[C@@H](C)Oc3ccc(NC(=O)NC(C)C)cc3C(=O)N([C@H](C)CO)C[C@H]2C)cc1`, 17%.
As to `Cc1cccc(S(=O)(=O)N2C[C@H]3[C@@H](c4ccccc42)[C@H](CO)N3Cc2ccc3c(c2)OCO3)c1`, the inhibition is 32%.
As for `C[C@@H]1CN([C@@H](C)CO)S(=O)(=O)c2ccc(/C=C/c3ccccc3)cc2O[C@H]1CN(C)Cc1cccnc1`, the inhibition was 68.6% (active).
The result for `C[C@@H]1CCCCO[C@@H](CN(C)Cc2ccc(C(F)(F)F)cc2)[C@H](C)CN([C@H](C)CO)C(=O)c2cc(NS(=O)(=O)c3ccc(F)cc3)ccc2O1` reads 104% (active).
For `O=C(Nc1ccccc1F)N1CC(=O)N2[C@H](C1)[C@@H](c1ccc(C#CC3CC3)cc1)[C@@H]2CO`, the inhibition was -14.6%.
The result for `CS(=O)(=O)N1[C@H](CO)[C@H](c2ccccc2)C12CN(C(=O)C1CC1)C2` reads -2.16%; that for `C[C@H]1CN([C@@H](C)CO)C(=O)Cc2cc(NS(=O)(=O)c3ccc(F)cc3)ccc2O[C@H]1CN(C)Cc1ccc(C(F)(F)F)cc1`, -55.2%; that for `CC(=O)N(C)C[C@@H]1Oc2cc(-c3cccnc3)ccc2S(=O)(=O)N([C@H](C)CO)C[C@H]1C`, -6.51%.
To `C[C@@H]1CN([C@@H](C)CO)S(=O)(=O)c2ccc(C#CCN(C)C)cc2O[C@@H]1CN(C)S(=O)(=O)c1cccc(F)c1` belongs -15.8%.
The result for `CCS(=O)(=O)N1[C@H](C#N)[C@H](c2ccc(-c3cccc(F)c3)cc2)[C@@H]1CO` reads -12.2%.
